The values below come from PubChem BioAssay (NCATS).

Experiment [1] can be described thus: Primary fluorescence-based thiol-reactive (MSTI) qHTS assay for identification of artifact compounds. (AID 1845221). Note: nearly all actives have a fitted effect of over 65% in size. Note: potency is the fitted concentration of half-maximal effect. An outline of the steps:
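Reactivity toward the thiol probe MSTI (4 uM) is scored by fluorescence at Ex/Em 525/598 nm after 1 h at room temperature. Acetyl-MSTI and MSTI define the activity scale.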
(In general: qHTS replaces the single test concentration by a dilution series.)

For experiment [2], the system named is Nanoluciferase (engineered Oplophorus gracilirostris luciferase). The experiment in a line: Primary Nanoluciferase (NLuc) qHTS assay for identification of artifact compounds. (AID 1845222).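 Note: NLuc secreted into diluted conditioned medium of S16 cells; series mostly up to about 54 µM.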 Summed up:
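Using secreted nanoluciferase in S16 culture medium (0.22 um filtered, 1:55 dilution), compounds were preincubated 15 min at RT. Signal was generated with Nano-Glo reagent (1:100) over 5 min.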

Experiment [3] in a line: Primary redox qHTS assay for identification of artifact compounds. (AID 1845223). An outline of the steps: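 Amplex Red (25 uM) and HRP (250 mU/mL) in HBSS, with compounds for 15 min, then 250 uM DTT for 30 min, room temperature, dark. Fluorescence 525/598 nm read; normalized to DMSO and 10 uM DA3003; Hill fit.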

Records with an inconclusive call do not appear. Calls of active or inactive are those of the source. Calls come from the whole dose curve; as a rule, active = well fitted curve in the direction sought with a large enough effect; inconclusive = small, poorly fitted or top-dose-only effect, or another doubt; inactive = no such curve, though single readings can be large; an effect the other way counts as inactive or inconclusive.

Consider `CC(C)NC[C@H](O)COc1ccc(CCOCC2CC2)cc1`, for which the Potency entry in experiment [1], in experiment [2] and in experiment [3] was “inactive” each time.

On to `COc1c2c(c(C)c3c1C(=O)OC3)OC1(C)CC(O)C3(O)C(C)(C)OC(=O)CCC3(C)C1C2` (stereo unspecified), for which the Potency entry in experiment [1], in experiment [2] and in experiment [3] was “inactive” throughout.

With `C[C@@H]1C[C@H](O)/C=C/[C@H](O)[C@@H](O)CC(=O)O1`, the Potency result in experiment [1], in experiment [2] and in experiment [3] was “inactive” throughout.

For the compound `COc1cc(/C=C/C(=O)OC2[C@H](O)CC(O)(C(=O)O)C[C@H]2O)ccc1O` (stereo partly specified), the Potency result in experiment [1], in experiment [2] and in experiment [3] was “inactive” in each case.

With `C=C1CC[C@H]2[C@@H](/C=C(\C)C(=O)[C@@]3(OC(C)=O)C[C@H](C)[C@H](OC(C)=O)[C@@H]3[C@H]1OC(C)=O)C2(C)C`, the Potency result in experiment [1], in experiment [2] and in experiment [3] was “inactive” each time.

`CC1=CCC2C(C)(CO)CCCC2(C)C1CC12OC1C(O)C(CO)=CC2O` (stereo unspecified): the Potency entry in experiment [1], in experiment [2] and in experiment [3] was “inactive” in each case.

For `CC(=O)OC(CSC1CCC(=O)OC(C)CCC(=O)C1)C(=O)O` (stereo unspecified), the Potency entry in experiment [1], in experiment [2] and in experiment [3] was “inactive” each time.

As for `NC(Cc1c[nH]c2ccccc12)C(=O)NC(CCC(=O)O)C(=O)O` (stereo unspecified), the Potency entry in experiment [1], in experiment [2] and in experiment [3] was “inactive” in each case.

Turning to `CC1(C)CC(=O)N(CCCCN2CCN(c3ncccn3)CC2)C(=O)C1`, the Potency result in experiment [1], in experiment [2] and in experiment [3] was “inactive” throughout.

Turning to `COc1cc(/C=C/c2cc(O)cc(O[C@@H]3O[C@H](CO)[C@@H](O)[C@H](O)[C@H]3O)c2)ccc1O`, the Potency result in experiment [1], in experiment [2] and in experiment [3] was “inactive” throughout.

For `N#CCc1ccc(O)cc1O[C@@H]1O[C@H](CO)[C@@H](O)[C@H](O)[C@H]1O`, in experiment [1], the Potency was 13.1 µM (active). The Potency entry in experiment [2] and in experiment [3] was “inactive” each time.

As to `C[C@@H]1CC[C@]2(C(=O)O[C@@H]3O[C@H](CO)[C@@H](O)[C@H](O)[C@H]3O)CC[C@]3(C)C(=CCC4[C@@]5(C)C[C@@H](O)[C@H](O)C(C)(C)C5CC[C@]43C)C2[C@]1(C)O` (stereo partly specified), the Potency result in experiment [1], in experiment [2] and in experiment [3] was “inactive” throughout.
